Most compounds without a hit are left out; they make up all but 2% or so of the library.
NadD block – inhibitors of S. aureus NadD, primary screen, biochemical, colorimetric, uHTS. Nicotinate-nucleotide adenylyltransferase NadD (Staphylococcus aureus N315). purified NadD enzyme, colorimetric absorbance read-out. inhibition, % at 20 µM. hit rate 0.78% among 360,000; in the data active = inhibition above about 26%
HGIII-sPLA2 inh – human group III sPLA2 inhibitors, primary screen, biochemical, QFRET, BODIPY PC-A2 liposome substrate | Group 3 secretory phospholipase A2 (Homo sapiens), Q9NZ20 | QFRET BODIPY PC-A2 liposome hydrolysis, fluorescence | inhibition, % at 12.2 µM | hit rate 0.56% among 370,000 | AID 743126, 2013;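 active = inhibition above mean plus 3 SD of compounds lying within the high and low control bounds, cut at about 19% in these data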;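 also: 0% = median of test compound wells and 100% = no enzyme DMSO wells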
DAGLB inhibitor – DAGLB lipase inhibitors, primary screen, biochemical, fluorescence, HTS. inhibition, % at 5.17 µM. HEK293T DAGLB membrane lysate, EnzChek fluorogenic substrate. Diacylglycerol lipase-beta (Homo sapiens), Q8NCG7. AID 504411, 2011. hit rate 0.059% among 340,000; in the data active = inhibition above about 34%;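 also: 0% = enzyme with vehicle and 100% = wells lacking enzyme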
Neddyl block – inhibitors of cullin neddylation, primary screen, biochemical, TR-FRET, uHTS, NAE and Ubc12; NEDD8-conjugating enzyme Ubc12 (Homo sapiens) + NEDD8-activating enzyme E1 regulatory …; inhibition, % at 25 µM; hit rate 0.58% among 360,000; AID 651699, 2012; in the data active = inhibition above about 36%
Target sequence (P61081 whole entry, looked up): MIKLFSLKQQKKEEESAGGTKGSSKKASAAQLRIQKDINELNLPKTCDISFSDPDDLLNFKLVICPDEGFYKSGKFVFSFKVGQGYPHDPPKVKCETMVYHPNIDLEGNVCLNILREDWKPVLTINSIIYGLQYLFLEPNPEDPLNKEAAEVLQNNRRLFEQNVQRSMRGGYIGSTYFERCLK
Target sequence (Q13564 whole entry, looked up): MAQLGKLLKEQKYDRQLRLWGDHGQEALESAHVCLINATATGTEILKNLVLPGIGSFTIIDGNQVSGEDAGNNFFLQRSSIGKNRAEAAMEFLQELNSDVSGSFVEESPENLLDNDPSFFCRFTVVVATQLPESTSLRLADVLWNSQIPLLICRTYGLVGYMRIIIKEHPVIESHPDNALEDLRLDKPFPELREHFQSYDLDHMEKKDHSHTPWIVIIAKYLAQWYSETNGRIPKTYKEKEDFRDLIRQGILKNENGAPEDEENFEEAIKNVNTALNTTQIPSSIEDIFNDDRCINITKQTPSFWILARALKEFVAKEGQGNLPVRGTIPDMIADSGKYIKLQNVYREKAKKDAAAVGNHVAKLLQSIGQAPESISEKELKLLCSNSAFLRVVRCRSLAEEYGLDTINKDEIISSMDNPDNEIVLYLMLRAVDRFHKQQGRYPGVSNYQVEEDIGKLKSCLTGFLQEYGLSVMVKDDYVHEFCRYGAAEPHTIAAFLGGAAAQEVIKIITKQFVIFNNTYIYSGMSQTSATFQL
ARNT TACC3 PPI – disruptors of ARNT/TACC3 protein interaction, primary screen, biochemical, AlphaScreen, single concentration. Transforming acidic coiled-coil-containing protein 3 (Homo sapiens), Q9Y6A5. AlphaScreen His-ARNT PAS-B/GST-TACC3 binding, luminescence; TACC3 fragment carries E629A point mutation. inhibition, % at 9.99 µM. hit rate 0.66% among 390,000;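 active = mean inhibition of replicates at least 50% and at least half of replicates each reaching 50%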;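 also: 0% = complete ARNT plus TACC3 wells and 100% = ARNT alone without TACC3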
NadD inh conf – inhibitors of S. aureus NadD, confirmation, biochemical, colorimetric, single concentration; shares compounds with NadD block; purified S. aureus NadD, colorimetric enzyme assay; inhibition, % at 20 µM; hit rate 13% among 2,000; AID 624309, 2012; in the data active = inhibition mostly above about 42%, no sharp cut-off; inactive = mostly below about 42%
Numbers without * were called inactive; i = inactive; x = no result shown.

SMILES | NadD block | HGIII-sPLA2 inh | DAGLB inhibitor | Neddyl block | ARNT TACC3 PPI | NadD inh conf
N#CCCN(CCC#N)S(=O)(=O)c1ccc(C(=O)Nc2nc(-c3ccccc3)c(C(=O)c3ccccc3)s2)cc1 | 35.7* | -2.0 | 4.2 | -152.5 | -10.4 | 1.1
O=C(NCCO)c1cccc(-c2cnc3c(Nc4cccc(OC(F)(F)C(F)F)c4)nccn23)c1 | -4.0 | -20.7 | x | 21.8 | x | x
C[C@@H]1CCCCO[C@H](CN(C)Cc2ccc3c(c2)OCO3)[C@H](C)CN([C@H](C)CO)C(=O)c2cc(NC(=O)Nc3ccccc3)ccc2O1 | x | x | x | x | 20.6 | x
CCNc1ccc(Br)cc(C(=O)/C=C/c2ccc(Cl)cc2Cl)c1=O | 39.4* | 2.8 | 22.8 | 1.9 | 30.6 | 11.1
Cc1ccc(-c2nc3ccc(Br)cn3c2Cc2cccc(F)c2)cc1 | 31.4* | -21.1 | x | -178.2 | x | 6.3
CCOc1ccc(N2C(=O)C3Sc4[nH]c(=O)sc4C(/C=C/c4ccccc4)C3C2=O)cc1 (configuration not stated) | 32.0* | -8.3 | 10.0 | -6.7 | 8.0 | 46.0
COc1cc(C#Cc2c(-c3cncn3C)n(C)c3ccc(-c4ccc5cc[nH]c5c4)cc23)cc(OC)c1 | 39.4* | -5.5 | 1.5 | x | 2.4 | 46.8
O=C(CSc1ccc2nnc(-c3ccccn3)n2n1)Nc1cccc(F)c1 | 1.5 | 2.5 | 2.6 | 3.9 | 39.9 | x
CCC(=O)N1[C@H](C(=O)NC2CCC2)[C@@H](CO)[C@@H]2Cn3c(ccc(-c4ccc(F)cc4)c3=O)[C@@H]21 | x | x | x | x | 0.7 | x
COc1ccc(NC(=O)CSc2nnc(-c3ccccn3)n2N)cc1Cl | 3.3 | 0.0 | -1.5 | -4.6 | 1.6 | x
CC(C)n1c(CNC(=O)c2ccccc2F)nnc1SCC(=O)NC1CCCCC1 | 32.4* | -5.1 | 9.1 | -14.4 | 3.5 | 16.2
COc1cccc(-c2cc(N3CCN(C(=O)c4ccoc4)CC3)n3nc(-c4cccc(Cl)c4)cc3n2)c1 | 37.0* | -5.5 | 1.0 | 37.9 | x | 20.1
CC(C)(C)NS(=O)(=O)c1ccc(NC(=O)c2cc(-c3ccccc3)nc3ccccc23)cc1 | 18.0 | -5.0 | 0.8 | -6.2 | -4.6 | x
CCCCC(CC)C(=O)Nc1cc(C(=O)NCCC)ccc1N1CCC2(CC1)CC(c1cccc(Br)c1)=NO2 (configuration not stated) | 30.6* | 2.2 | -0.2 | -21.8 | 2.2 | 3.6
COc1cccc(N2CC(C(=O)Nc3nnc(SCC(=O)N4CCCC4)s3)CC2=O)c1 (configuration not stated) | 1.5 | -5.8 | 0.4 | -1.0 | 3.0 | x
Cc1cc(-c2nnc(SCC(=O)Nc3nc(-c4ccc(Cl)cc4)cs3)o2)no1 | 26.6* | -1.0 | 8.6 | -7.1 | -3.8 | 2.1
COc1cc(C#Cc2c(-c3cncn3C)n(C)c3ccc(-c4ccc(OC)c(OC)c4)cc23)cc(OC)c1 | 37.5* | 13.6 | 0.9 | x | -2.5 | 24.3
CS(=O)(=O)c1sc2nc(-c3cccs3)cc(-c3ccccc3)c2c1N | 73.5* | -9.1 | -0.4 | -31.3 | 3.3 | 13.6
CCOc1ccccc1NC(=S)NC1CC2CCC1C2 (configuration not stated) | -0.9 | x | 1.2 | -2.6 | -4.8 | x
CCC(C)(C)C1CCC2(CC1)NC(=O)N(CC(=O)NC(C)CCc1ccccc1)C2=O (configuration not stated) | 47.9* | -3.7 | 1.0 | -2.5 | -1.3 | -21.3
Cc1ccccc1C1C(C#N)=C2N=C(N)c3c(sc4c3CCCCC4)N2C2=C1C(=O)CCC2 (configuration not stated) | 42.9* | x | 3.0 | -0.4 | 16.4 | 39.9
O=C(Nc1ccc(S(=O)(=O)Nc2nccs2)cc1)c1ccc(N2C(=O)c3ccccc3C2=O)cc1 | 61.6* | -15.1 | 4.1 | -47.4 | -3.3 | 40.0
COc1ccc(C(=O)NCCNc2ccc([N+](=O)[O-])cc2)cc1OC | 3.5 | -1.1 | 1.1 | -26.9 | -4.3 | x
S=c1nc[nH]c2c1sc1nc(N3CCOCC3)c3c(c12)CCCC3 | 32.8* | 3.0 | -0.1 | i | -26.4 | -2.0
Nc1ccc2cccc(O)c2c1 | 41.2* | 3.0 | 5.1 | -10.9 | -4.3 | 29.4
SMILES | NadD block | HGIII-sPLA2 inh | DAGLB inhibitor | Neddyl block | ARNT TACC3 PPI | NadD inh conf
COc1cc2c3c(c1)c(C1=NC(=S)NC1=O)c(O)n3C(C)(C)C=C2C | -2.5 | 2.8 | 5.2 | -9.2 | -2.1 | x
C[C@@H]1CN([C@H](C)CO)C(=O)c2cc(NS(=O)(=O)c3cn(C)cn3)ccc2O[C@H]1CN(C)Cc1ccc(C(=O)O)cc1 | x | x | x | x | -8.9 | x
O=C1OC(c2cccs2)=N/C1=C\c1ccc(-c2ccccc2Cl)o1 | 39.5* | -14.6 | 7.2 | x | 10.3 | 4.4
CCCCCCC(=O)Nc1nc(C)c(-c2csc(Nc3cc(Cl)ccc3C)n2)s1 | 39.0* | 2.7 | 1.8 | -24.4 | 5.2 | 11.8
O=C(c1ccc2c(c1)[nH]c(=S)n1c3ccccc3nc21)N1CCN(c2cccc(Cl)c2)CC1 | 38.8* | -2.2 | 4.7 | -82.3 | -3.1 | 8.6
CCCC#Cc1ccc2c(c1)O[C@H](CN(C)C(=O)c1ccccc1)[C@@H](C)CN([C@@H](C)CO)S2(=O)=O | x | x | x | x | 5.0 | x
Cc1cc(C)nc(NS(=O)(=O)c2ccc(NC(=O)CN3C(=O)S/C(=C\c4ccccc4)C3=O)cc2)n1 | 41.2* | -86.9 | 3.4 | -11.2 | 2.4 | 44.5
Cn1cc(/C=C(\C#N)C(=O)Nc2ncc(Cc3ccc(Cl)cc3)s2)c2ccccc21 | 30.6* | 2.3 | 4.2 | 11.6 | 0.3 | 0.5
Cc1ccc(N2CCN(CC3CC=CCC3)CC2)cc1 (configuration not stated) | -4.4 | 9.6 | -2.9 | -2.6 | 7.1 | x
C/C=C/c1ccc2c(c1)O[C@H](CN(C)C(=O)CN1CCOCC1)[C@H](C)CN([C@H](C)CO)S2(=O)=O | x | x | x | x | -7.1 | x
O=C(C[C@@H]1C[C@@H]2c3cc(NC(=O)c4ccc5c(c4)OCO5)ccc3O[C@@H]2[C@@H](CO)O1)NCCc1ccccc1 | x | x | x | x | 0.1 | x
CO[C@H]1CN(C)C(=O)c2cc(NS(=O)(=O)c3ccc(Cl)cc3)ccc2OC[C@H](C)N(C)C[C@H]1C | x | x | x | x | -1.5 | x
O=C(Nc1ccc2ncccc2c1)c1cccc(Br)c1 | 0.0 | 1.1 | 0.1 | -6.2 | -2.3 | x
CCOc1ccccc1NC(=O)c1ccc(OCC)c([N+](=O)[O-])c1 | -5.9 | 0.1 | -6.3 | 8.7 | -6.9 | x
O=C(NNS(=O)(=O)c1ccc2ccccc2c1)c1cc(-c2ccccn2)nc2ccccc12 | 45.4* | -28.6 | 1.5 | -19.3 | 5.5 | 49.2*

From PubChem BioAssay
